Only some compounds are listed: those with a hit (about 12% of all), similar ones and a draw of the others.
OTUD3 inh = inhibitors of human OTUD3 deubiquitinase; inhibition, % at 25 µM; OTU domain-containing protein 3 (Homo sapiens), Q5T2D3; purified OTUD3, Ub-rhodamine fluorescence, 2 h; 47,000 tested, 0.7% active; AID 1645858, 2021
USP28 inh = inhibitors of human USP28 deubiquitinase. Ubiquitin carboxyl-terminal hydrolase 28 (Homo sapiens), Q96RU2. purified USP28, Ub-rhodamine cleavage fluorescence, 30 min. inhibition, % at 25 µM. 47,000 tested, 3% active
USP30 inh = inhibitors of human USP30 deubiquitinase | Ubiquitin carboxyl-terminal hydrolase 30 (Homo sapiens), Q70CQ3 | purified USP30, Ub-rhodamine cleavage fluorescence | inhibition, % at 25 µM | 47,000 tested, 5.3% active | AID 1645860, 2021
USP17 block = inhibitors of human USP17 deubiquitinase. Ubiquitin carboxyl-terminal hydrolase 17-like protein 5 (Homo sapiens), A8MUK1. purified USP17, Ub-rhodamine cleavage fluorescence, 3 h. inhibition, % at 50 µM. 47,000 tested, 6.5% active. AID 1645855, 2021
The depositor's hits bear a star. No stated cut-off is given here; in the data, active means inhibition above about 30%; inactive means the rest.

How did COc1ccc(NC(=O)Cn2c(CS(=O)(=O)c3ccc(C)cc3)nc3ccccc32)cc1 do in these assays?
OTUD3 inh: 6; USP28 inh: 2; USP30 inh: 51*; USP17 block: 24

What do the screens show for `CN1C(=O)c2cc(NC(=O)c3ccccc3)ccc2Oc2ccccc21`?
OTUD3 inh: 6; USP28 inh: 41*; USP30 inh: 7; USP17 block: 13

How did COc1cccc(NC(=O)Nc2cnn(-c3ncncc3N3CCOCC3)c2)c1 do in these assays?
OTUD3 inh: -2; USP28 inh: -3; USP30 inh: -20; USP17 block: -25

How did COCCN(Cc1cc2cc(C)ccc2[nH]c1=O)S(=O)(=O)c1ccc(Cl)cc1 do in these assays?
OTUD3 inh: 5; USP28 inh: 8; USP30 inh: 28; USP17 block: 33*

Results for Cc1noc2ncnc(N(C)C3CCCCC3)c12 ?
OTUD3 inh: 0; USP17 block: 5

How did CNC(=O)[C@@]12CCCN(c3ncccn3)[C@@H]1CN(Cc1ccc(C)cc1)C2 do in these assays?
OTUD3 inh: 7; USP28 inh: 4; USP30 inh: 11; USP17 block: 3

How did CCCC(=O)Nc1c(-c2ccc3c(c2)OCO3)c(=O)c2ccccc2n1C do in these assays?
OTUD3 inh: 13; USP28 inh: 19; USP30 inh: 19; USP17 block: 16

Results for CCN1C(=O)c2c(C(=O)Nc3ccc(C(C)=O)cc3)ncn2CC1(C)C(=O)NC1CCCC1 (centres undefined) ?
OTUD3 inh: -11; USP28 inh: -15; USP30 inh: -50; USP17 block: -16

How did CC(C)OCCCn1c(=O)c2ccccc2n2c(CCC(=O)NCCc3c[nH]c4ccccc34)nnc12 do in these assays?
OTUD3 inh: 17; USP28 inh: 18; USP30 inh: 28; USP17 block: 37*

What do the screens show for `Cc1cc(C)n(C(C)CC(=O)Nc2ccc(-c3nc4ccccc4[nH]3)cc2)n1` (centres undefined)?
OTUD3 inh: -18; USP28 inh: -15; USP30 inh: -15; USP17 block: -29

Results for COc1ccccc1CNC(=O)COc1ccccc1-c1nnc(-c2ccccc2)o1 ?
OTUD3 inh: 6; USP28 inh: -42; USP30 inh: 31*; USP17 block: 19

Results for COc1ccc(CCNc2nc(-c3ccccc3)cc(-c3ccccc3)c2C#N)cc1OC ?
OTUD3 inh: 10; USP28 inh: -2; USP30 inh: 26; USP17 block: 37*

What do the screens show for `O=C(O)C1CCC1C(=O)N1CCN(c2ccc(C(F)(F)F)cn2)CC1` (centres undefined)?
OTUD3 inh: 7; USP28 inh: 8; USP30 inh: 3; USP17 block: 11

What do the screens show for `CCOc1ccc(Cc2nc(-c3ccc4nnc(C)n4c3)no2)cc1`?
OTUD3 inh: -1; USP28 inh: -1; USP30 inh: 3; USP17 block: 0

How did COc1ccc(CC(NC(C)=O)C(=O)NC2CCN(c3nc(OC)nc(OC)n3)CC2)cc1 (centres undefined) do in these assays?
OTUD3 inh: 12; USP28 inh: 18; USP30 inh: 32*; USP17 block: 17

What do the screens show for `Cc1ccc(N2CC(c3nc(-c4ccc5oc(C)nc5c4)no3)CC2=O)cc1` (centres undefined)?
OTUD3 inh: -4; USP28 inh: -1; USP30 inh: 0; USP17 block: 3

Results for O=C(COc1ccc(C2CCCCC2)cc1)Nc1ccc(-c2nn3cnnc3s2)cc1 ?
OTUD3 inh: 46*; USP28 inh: 45*; USP30 inh: 66*; USP17 block: 72*

Results for O=c1c(-c2nc(C3CC3)no2)cccn1Cc1noc(-c2ccccc2F)n1 ?
OTUD3 inh: -7; USP28 inh: -10; USP30 inh: -127; USP17 block: -25

Results for COc1ccccc1NS(=O)(=O)C1CCS(=O)(=O)C1 (centres undefined) ?
OTUD3 inh: 12; USP28 inh: 7; USP30 inh: 25; USP17 block: -2

How did O=C(Cc1ccccc1)N1CCCC1c1cccc(Cc2ccccc2F)n1 (centres undefined) do in these assays?
OTUD3 inh: 7; USP28 inh: 11; USP30 inh: 7; USP17 block: 6

What do the screens show for `Cc1ccc(NC(=O)CC2C(=O)Nc3nc(-c4ccccc4)nn32)cc1` (centres undefined)?
OTUD3 inh: 13; USP28 inh: 11; USP30 inh: 21; USP17 block: 45*

Results for Cc1c(C(=O)NC2CCCC2)nnn1-c1ccc(Cl)cc1 ?
OTUD3 inh: -1; USP28 inh: 6; USP30 inh: 0; USP17 block: -2

Bioassay records deposited in PubChem BioAssay by Buhrlage Lab, Dana-Farber Cancer Institute and Novartis Institutes for BioMedical Research (Cambridge, Mass).
